Key:
Experiment in all cases: log2 ratio of Biotin-Ahx-Ub-VS probe labelling (fragment/DMSO); higher = less target engagement (more negative = stronger competition), active = hit call of the paper (q ≤ 0.05, log2 ratio ≤ -1)
Conditions in all cases: compound concentration: 200 uM; treatment time: 3 h
[1] = target: USP9X (UniProt Q93008)
Outline: (§1)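 HEK293T lysate (495 µg per sample, in Tris/CHAPS/IGEPAL buffer with protease inhibitors) was treated in triplicate with fragment at 200 µM or with DMSO for 3 h. It was then treated with Biotin-Ahx-Ub-VS (0.5 µM final) for 1 h. Labelled DUBs were NeutrAvidin-enriched, digested with LysC and trypsin, and run by diaPASEF LC-MS/MS. Spectronaut label-free quantities were global-median-normalised. Values are average log2 ratios fragment/DMSO by unpaired t-test, using proteins with ≥2 unique peptides.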

[2] = target: UniProt O00487
UniProt O00487, sequence (O00487 whole entry): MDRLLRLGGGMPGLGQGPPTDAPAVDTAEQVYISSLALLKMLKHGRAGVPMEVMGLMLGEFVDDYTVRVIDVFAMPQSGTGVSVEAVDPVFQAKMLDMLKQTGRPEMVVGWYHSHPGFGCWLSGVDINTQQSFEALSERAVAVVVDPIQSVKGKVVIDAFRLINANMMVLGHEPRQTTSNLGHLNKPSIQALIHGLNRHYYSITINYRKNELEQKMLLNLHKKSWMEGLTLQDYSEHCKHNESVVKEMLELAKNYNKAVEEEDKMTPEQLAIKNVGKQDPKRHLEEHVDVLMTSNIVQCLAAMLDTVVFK
Outline: as §1

[3] = target: UniProt O00507
UniProt O00507, sequence (O00507 whole entry): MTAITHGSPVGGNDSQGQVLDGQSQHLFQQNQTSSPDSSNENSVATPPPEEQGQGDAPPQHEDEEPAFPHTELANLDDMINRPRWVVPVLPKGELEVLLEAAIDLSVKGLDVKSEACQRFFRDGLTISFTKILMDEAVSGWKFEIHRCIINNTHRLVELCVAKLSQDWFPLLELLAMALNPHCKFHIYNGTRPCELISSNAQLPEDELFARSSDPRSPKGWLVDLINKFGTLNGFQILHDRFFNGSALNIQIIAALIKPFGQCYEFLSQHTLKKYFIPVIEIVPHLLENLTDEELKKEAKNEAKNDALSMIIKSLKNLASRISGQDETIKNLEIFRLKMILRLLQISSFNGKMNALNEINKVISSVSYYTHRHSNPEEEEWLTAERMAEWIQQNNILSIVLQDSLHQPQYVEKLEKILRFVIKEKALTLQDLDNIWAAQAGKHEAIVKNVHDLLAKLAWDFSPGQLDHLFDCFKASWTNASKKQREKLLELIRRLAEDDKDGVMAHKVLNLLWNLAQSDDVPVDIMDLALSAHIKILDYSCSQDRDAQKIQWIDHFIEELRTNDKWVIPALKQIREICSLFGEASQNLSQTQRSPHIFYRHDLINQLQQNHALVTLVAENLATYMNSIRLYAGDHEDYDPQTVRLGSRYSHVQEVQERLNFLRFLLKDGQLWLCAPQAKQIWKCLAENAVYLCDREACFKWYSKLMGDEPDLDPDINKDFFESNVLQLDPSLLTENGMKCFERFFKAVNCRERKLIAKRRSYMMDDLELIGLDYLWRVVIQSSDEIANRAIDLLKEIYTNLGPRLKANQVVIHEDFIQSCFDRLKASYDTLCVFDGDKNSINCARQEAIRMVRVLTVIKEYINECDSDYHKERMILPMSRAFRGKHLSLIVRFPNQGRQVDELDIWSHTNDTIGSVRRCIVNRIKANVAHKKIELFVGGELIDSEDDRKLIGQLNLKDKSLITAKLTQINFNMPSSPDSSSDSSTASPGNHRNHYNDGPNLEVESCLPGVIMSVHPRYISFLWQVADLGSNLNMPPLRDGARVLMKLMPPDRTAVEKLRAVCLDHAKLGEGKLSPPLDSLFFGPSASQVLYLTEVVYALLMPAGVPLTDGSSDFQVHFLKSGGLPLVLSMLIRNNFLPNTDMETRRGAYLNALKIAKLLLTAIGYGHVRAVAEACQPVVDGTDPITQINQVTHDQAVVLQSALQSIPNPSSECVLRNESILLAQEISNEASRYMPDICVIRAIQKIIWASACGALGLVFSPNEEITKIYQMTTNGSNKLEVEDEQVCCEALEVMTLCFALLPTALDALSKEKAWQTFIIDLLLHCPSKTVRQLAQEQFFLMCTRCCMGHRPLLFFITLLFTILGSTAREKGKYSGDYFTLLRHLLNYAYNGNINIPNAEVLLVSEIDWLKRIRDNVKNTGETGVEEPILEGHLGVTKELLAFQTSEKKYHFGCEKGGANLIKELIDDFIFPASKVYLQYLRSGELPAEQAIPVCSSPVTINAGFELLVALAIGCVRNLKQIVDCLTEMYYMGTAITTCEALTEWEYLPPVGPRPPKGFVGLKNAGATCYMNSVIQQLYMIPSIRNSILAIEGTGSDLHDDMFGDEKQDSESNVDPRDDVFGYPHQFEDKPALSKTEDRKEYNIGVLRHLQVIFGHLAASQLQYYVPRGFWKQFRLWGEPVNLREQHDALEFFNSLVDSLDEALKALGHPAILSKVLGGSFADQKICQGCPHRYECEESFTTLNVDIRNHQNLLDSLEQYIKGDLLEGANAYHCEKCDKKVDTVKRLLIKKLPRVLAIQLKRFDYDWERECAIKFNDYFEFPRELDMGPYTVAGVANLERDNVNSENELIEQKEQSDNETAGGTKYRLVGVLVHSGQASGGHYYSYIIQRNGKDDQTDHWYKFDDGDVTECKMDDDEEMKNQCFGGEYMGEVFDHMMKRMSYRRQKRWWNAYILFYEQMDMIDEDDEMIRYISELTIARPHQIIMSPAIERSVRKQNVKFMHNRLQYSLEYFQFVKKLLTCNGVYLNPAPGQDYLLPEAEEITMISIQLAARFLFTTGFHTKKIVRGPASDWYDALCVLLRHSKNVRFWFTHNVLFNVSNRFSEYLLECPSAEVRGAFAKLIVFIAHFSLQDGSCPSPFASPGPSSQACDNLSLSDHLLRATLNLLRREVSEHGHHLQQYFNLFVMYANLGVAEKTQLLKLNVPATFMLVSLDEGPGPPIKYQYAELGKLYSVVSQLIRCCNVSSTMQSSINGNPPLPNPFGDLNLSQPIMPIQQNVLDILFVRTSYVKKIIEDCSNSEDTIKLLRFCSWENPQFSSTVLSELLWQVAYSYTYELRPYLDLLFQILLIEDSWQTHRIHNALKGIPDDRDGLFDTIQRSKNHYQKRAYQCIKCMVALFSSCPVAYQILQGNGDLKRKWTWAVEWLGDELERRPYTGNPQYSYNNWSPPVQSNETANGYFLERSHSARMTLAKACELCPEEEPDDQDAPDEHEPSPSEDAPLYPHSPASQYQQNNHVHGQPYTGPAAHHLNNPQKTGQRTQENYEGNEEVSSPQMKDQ
Outline: as §1

[4] = target: UniProt P51784
UniProt P51784, sequence (P51784 whole entry): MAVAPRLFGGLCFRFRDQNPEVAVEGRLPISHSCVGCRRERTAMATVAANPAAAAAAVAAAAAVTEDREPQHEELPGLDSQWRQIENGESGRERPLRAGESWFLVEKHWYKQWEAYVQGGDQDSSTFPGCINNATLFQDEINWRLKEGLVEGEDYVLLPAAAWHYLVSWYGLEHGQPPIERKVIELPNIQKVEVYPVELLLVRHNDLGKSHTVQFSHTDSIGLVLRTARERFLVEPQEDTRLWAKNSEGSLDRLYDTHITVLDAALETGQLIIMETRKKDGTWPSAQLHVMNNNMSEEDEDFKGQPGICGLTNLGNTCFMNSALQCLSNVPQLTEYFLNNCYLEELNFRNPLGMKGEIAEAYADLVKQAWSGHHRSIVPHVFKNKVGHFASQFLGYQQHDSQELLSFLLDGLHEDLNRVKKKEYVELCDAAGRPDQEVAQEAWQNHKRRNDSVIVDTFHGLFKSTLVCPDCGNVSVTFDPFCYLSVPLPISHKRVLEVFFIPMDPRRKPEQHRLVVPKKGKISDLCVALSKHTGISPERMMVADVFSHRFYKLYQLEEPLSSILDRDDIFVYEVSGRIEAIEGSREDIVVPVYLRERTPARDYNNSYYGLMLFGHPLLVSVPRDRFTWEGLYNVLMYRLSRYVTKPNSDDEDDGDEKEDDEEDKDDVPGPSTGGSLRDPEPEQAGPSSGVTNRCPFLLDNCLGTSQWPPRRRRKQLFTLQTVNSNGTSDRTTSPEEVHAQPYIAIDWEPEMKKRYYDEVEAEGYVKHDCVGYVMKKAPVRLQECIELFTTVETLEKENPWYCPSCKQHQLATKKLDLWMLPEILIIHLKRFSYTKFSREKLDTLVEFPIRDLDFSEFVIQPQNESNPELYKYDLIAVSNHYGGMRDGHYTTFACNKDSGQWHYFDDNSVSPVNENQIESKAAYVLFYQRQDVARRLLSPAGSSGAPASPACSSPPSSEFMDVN
Outline: as §1

[5] = target: T1, UniProt Q5T2D3
T1 sequence (whole entry): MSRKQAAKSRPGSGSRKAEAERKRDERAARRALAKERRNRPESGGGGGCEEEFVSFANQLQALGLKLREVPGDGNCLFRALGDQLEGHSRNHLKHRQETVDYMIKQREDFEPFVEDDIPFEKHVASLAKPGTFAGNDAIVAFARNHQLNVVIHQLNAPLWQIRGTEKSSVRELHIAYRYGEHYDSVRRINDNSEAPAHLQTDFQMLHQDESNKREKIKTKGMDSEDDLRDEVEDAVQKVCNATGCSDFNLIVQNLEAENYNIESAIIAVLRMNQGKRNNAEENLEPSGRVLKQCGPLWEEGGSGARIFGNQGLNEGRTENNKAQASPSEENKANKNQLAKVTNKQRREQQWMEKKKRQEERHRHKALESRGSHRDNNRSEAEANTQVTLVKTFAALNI
Outline: as §1

[6] = target: T2, UniProt Q8TE49
T2 sequence (whole entry): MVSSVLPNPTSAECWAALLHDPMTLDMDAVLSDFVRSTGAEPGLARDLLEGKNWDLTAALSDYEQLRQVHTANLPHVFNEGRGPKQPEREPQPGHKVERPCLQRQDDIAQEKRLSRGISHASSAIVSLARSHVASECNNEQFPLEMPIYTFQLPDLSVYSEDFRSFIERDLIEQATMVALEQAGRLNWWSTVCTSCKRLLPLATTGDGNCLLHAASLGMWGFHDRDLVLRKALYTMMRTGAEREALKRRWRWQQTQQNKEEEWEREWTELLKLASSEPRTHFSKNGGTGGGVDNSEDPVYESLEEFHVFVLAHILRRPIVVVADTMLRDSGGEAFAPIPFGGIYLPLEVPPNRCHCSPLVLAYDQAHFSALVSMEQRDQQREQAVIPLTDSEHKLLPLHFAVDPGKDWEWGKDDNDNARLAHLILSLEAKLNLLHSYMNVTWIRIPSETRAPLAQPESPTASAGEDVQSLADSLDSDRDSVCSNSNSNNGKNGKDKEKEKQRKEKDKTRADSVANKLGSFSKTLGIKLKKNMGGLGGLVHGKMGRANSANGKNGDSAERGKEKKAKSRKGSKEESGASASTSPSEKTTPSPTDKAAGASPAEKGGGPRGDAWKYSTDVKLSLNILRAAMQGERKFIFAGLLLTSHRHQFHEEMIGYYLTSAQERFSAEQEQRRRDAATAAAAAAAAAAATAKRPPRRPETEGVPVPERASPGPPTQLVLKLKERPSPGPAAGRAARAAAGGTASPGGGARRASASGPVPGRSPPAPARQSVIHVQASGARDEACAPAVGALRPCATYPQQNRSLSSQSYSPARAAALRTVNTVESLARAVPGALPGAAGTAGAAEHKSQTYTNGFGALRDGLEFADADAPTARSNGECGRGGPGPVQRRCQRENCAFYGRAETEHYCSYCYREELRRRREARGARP
Outline: as §1

[7] = target: T3, UniProt Q9P2H5
T3 sequence (whole entry): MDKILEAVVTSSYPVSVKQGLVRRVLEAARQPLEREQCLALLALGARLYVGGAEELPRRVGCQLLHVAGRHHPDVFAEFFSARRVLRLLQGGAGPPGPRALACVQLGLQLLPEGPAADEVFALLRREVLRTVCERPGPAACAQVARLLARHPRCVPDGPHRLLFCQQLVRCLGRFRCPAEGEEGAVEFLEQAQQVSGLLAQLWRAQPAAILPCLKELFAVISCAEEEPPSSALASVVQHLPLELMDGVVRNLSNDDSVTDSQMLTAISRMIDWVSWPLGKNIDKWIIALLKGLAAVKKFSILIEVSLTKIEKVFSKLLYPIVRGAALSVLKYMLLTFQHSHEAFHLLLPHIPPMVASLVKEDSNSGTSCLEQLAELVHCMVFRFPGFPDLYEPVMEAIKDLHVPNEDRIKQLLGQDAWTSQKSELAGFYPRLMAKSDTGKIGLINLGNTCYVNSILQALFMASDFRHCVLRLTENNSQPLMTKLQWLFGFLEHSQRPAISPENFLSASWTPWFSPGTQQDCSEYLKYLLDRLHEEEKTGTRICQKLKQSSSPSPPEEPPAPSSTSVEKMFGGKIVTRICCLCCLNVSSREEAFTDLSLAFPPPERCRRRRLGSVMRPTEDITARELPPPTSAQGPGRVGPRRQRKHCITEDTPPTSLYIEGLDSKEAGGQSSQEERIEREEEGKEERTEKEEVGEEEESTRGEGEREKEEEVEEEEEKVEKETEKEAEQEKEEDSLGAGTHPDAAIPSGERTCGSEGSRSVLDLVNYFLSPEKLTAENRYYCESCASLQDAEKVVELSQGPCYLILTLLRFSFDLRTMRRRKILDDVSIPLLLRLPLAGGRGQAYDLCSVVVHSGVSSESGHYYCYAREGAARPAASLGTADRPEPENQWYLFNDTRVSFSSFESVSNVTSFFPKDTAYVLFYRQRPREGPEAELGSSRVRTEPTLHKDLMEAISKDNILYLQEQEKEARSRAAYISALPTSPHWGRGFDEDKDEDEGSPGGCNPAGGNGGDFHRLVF
Outline: as §1

[8] = target: T4, UniProt Q9UGI0
T4 sequence (whole entry): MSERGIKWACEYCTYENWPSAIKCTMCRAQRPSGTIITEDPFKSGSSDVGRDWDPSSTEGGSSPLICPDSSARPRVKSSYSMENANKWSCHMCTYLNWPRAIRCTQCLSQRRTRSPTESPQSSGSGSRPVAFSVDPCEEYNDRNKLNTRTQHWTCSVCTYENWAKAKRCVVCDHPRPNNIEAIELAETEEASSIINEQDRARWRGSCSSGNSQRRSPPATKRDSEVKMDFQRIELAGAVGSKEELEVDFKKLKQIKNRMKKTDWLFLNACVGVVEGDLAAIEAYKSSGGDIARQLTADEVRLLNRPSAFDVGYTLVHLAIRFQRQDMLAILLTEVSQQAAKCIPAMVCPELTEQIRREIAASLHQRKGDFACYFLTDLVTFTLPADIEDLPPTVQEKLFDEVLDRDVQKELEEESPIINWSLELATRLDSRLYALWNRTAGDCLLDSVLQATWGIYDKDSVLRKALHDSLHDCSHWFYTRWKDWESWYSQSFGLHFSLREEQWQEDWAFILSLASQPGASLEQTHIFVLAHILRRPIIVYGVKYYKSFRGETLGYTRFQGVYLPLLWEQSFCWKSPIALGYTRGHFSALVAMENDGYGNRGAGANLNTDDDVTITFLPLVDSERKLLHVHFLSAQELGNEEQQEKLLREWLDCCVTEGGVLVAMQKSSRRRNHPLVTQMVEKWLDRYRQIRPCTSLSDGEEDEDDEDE
Outline: as §1

[9] = target: T5, YOD1 (UniProt Q5VVQ6)
T5 sequence (whole entry): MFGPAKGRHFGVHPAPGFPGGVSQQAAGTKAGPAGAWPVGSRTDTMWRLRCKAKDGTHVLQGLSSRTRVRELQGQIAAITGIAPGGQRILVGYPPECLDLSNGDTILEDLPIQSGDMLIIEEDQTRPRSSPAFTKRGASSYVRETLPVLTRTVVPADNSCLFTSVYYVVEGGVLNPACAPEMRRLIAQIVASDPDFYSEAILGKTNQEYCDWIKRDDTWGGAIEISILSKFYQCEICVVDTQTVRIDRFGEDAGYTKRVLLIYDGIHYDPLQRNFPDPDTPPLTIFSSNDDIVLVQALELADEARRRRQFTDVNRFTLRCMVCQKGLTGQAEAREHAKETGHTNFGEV
Outline: as §1

Measured: log2 ratio of Biotin-Ahx-Ub-VS probe labelling

Cl.Cn1cnc2cc(CNC(=O)CCl)ccc21
inactive: [1] -0.0792 | [2] -0.00543 | [3] 0.245 | [4] -0.209 | [5] -0.0728 | [6] -0.354 | [7] -0.126 | [8] -0.308 | [9] 0.0476
